Inhibition data for 28 compounds are collected here from PubChem BioAssay AID2315 (National Center for Advancing Translational Sciences (NCATS), 2010).

Among all 290,000 compounds or so, about 27,000 (9.3%) were called active. No stated cut-off is given here; in the data, active means inhibition mostly above about 28% (no sharp cut-off); inactive means mostly below about 43%. The entries come from a sample that favours actives as a whole.

This test is described as follows: A qHTS for Small Molecule Inhibitors of Shiga Toxin. Further: 0% is about no effect. The settings on record: Vero cells, Shiga toxin protein synthesis inhibition reporter; at 38.7 µM, active compounds read high. A general note: In qHTS, concentration-response curves come from the screen itself.
The inhibition is the change of the read-out against control, counted positive when it falls. On to `O=C(/C=C/c1ccco1)NC(=S)Nc1ccccc1Br`, for which the inhibition was 26.6% (inactive).
The value for `O=[N+]([O-])c1ccc2nc(-c3ccccn3)[nH]c2c1` was 102% (active); that for `C/C(=N/OC(=O)c1cccc(C(F)(F)F)c1)c1cnccn1` was -18.2% (inactive); that for `C=CCSc1nsc(NC(=O)Nc2cccc(C(C)=O)c2)n1` was 22.6% (inactive).
The value for `CCCc1c(C(=O)O)cnn1-c1ccc(Cl)cc1` was 9.39% (inactive); that for `COc1ccc(CNc2ccc3c(c2)CCC3)cc1OC` was 37.9% (inactive); that for `CC(=C1C(=O)c2ccccc2C1=O)N1CCN(c2ccccn2)CC1` was 2.68% (inactive).
On to `COc1ccc(C(=O)CSc2nccc(=O)[nH]2)cc1`, for which the inhibition is 11% (inactive).
On to `COc1ccc(CNC(=O)CN(C(=O)c2csnn2)c2cnc3ccccc3c2)cc1`, for which the inhibition was -8.3% (inactive).
`Cc1ccc(-c2csc(-c3cc(C)on3)n2)cc1`: the inhibition is 43% (active).
Turning to `Cc1cc(C)c2nc(N(CCN(C)C)C(=O)/C=C/c3cccs3)sc2c1`, the inhibition was 2.24% (inactive).
Turning to `O=C(CN1CCN(c2cccc(Cl)c2)CC1)Nc1ccc(S(=O)(=O)N2CCOCC2)cc1`, the inhibition is -9.51% (inactive).
As for `CC(C)(C)c1cc[n+](-c2[nH]c(=O)sc2/C=N/N=C(\[O-])c2ccccc2)cc1`, the figure is 25.8% (inactive); as for `COc1cc(/C=N\NC(=O)CNC(=O)c2cccc([N+](=O)[O-])c2)ccc1O`, -6.08% (inactive); as for `N#Cc1ccc(/C=C2\CCn3c2nc2cc(C(=O)O)ccc2c3=O)cc1`, -9.62% (inactive).
`COc1ccc(-c2nc3n(c(=O)c2C#N)CCS3)c(OC)c1`: the inhibition was -7.88% (inactive).
With `Cc1ccc(/C=N/NC(=S)Nc2cccc(S(=O)(=O)N(C)C)c2)o1`, the inhibition was 40.8% (inactive).
For the compound `CC(=O)Nc1ccc(NC(=O)[C@@H](NC(=O)c2cccc(C)c2)C(C)C)cc1`, the inhibition was -2.98% (inactive).
In the case of `CCC(C)(C)NC(=O)C(c1ccc(O)cc1)N(Cc1ccco1)C(=O)CCC(=O)Nc1ccccn1` (stereo not drawn), the inhibition was -12.1% (inactive).
The value for `COc1ccc(CNS(=O)(=O)c2ccc(-c3cnc(C4CC4)o3)cc2)cc1` was -4.74% (inactive); that for `O=C(Nc1ccc2c(c1)OCCO2)C1CCCN(c2ncccn2)C1` (stereo not drawn) was 66.6% (active); that for `O=C(c1ccc(F)cc1)N1CCC(n2nnc3ccccc32)CC1` was 111% (active).
The value for `COC(=O)c1ccc(CSc2nncn2N)cc1` was 26.1% (inactive); that for `COc1ccc(-c2cn3cccnc3n2)cc1` was 50.1% (active).
As for `CCNC(=S)NNC(=O)c1ccc2ncccc2c1`, the figure is 38% (inactive).
`COc1cc(/C=N/NC(=O)c2ccccc2)ccc1OS(=O)(=O)c1ccccc1`: the inhibition was 31% (active).
As for `CC(C)(C)OC(=O)NC(Cc1ccccc1)C(=O)NC(CSC1CCCCO1)C(=O)NN` (stereo not drawn), the figure is -14.3% (inactive).
The value for `C/C(=N\NC(=O)c1cccc(N2CCCC2=O)c1)c1ccc(N)cc1` was 38.9% (inactive).
